Experimental findings from PubChem BioAssay (EPA / NIEHS) are described below.

Records with an inconclusive call do not appear. Activity calls are given as the source filed them. Rule for the calls: active = hit-call score of the fitted dose curve at least 0.9, where 1 is the maximum; inconclusive = response in the unintended direction; inactive = score below 0.9.

This assay deals with human Peroxisome Proliferator-activated Receptor delta (PPARd), PPARD (gene 5467) (UniProt Q03181). Kind of assay: ATG_PPARd_TRANS: Attagene TRANS-FACTORIAL HepG2 Assay for human Peroxisome Proliferator-activated Receptor delta (PPARd) (AID 2283002). The procedure: ATG_TRANS is a cell-based, multiplexed-readout assay that uses HepG2, a human liver cell line, with measurements taken at 24 hours after chemical dosing in a 24-well plate.ATG_PPARd_TRANS is one of 30 assay component(s) measured or calculated from the ATG_TRANS assay. It is designed to make measurements of mRNA induction, a form of inducible reporter, as detected with fluorescence intensity signals by Reverse transcription polymerase chain reaction (RT-PCR) and Capillary electrophoresis technology.Data from the assay component ATG_PPARd_TRANS was analyzed into 1 assay endpoint. This assay endpoint, ATG_PPARd_TRANS, was analyzed in the positive analysis fitting direction relative to DMSO as the negative control and baseline of activity. Using a type of inducible reporter, measures of mRNA for gain-of-signal activity can be used to understand the reporter gene at the transcription factor-level as they relate to the gene PPARD. Furthermore, this assay endpoint can be referred to as a primary readout, because this assay has produced multiple assay endpoints where this one serves a reporter gene function. To generalize the intended target to other relatable targets, this assay endpoint is annotated to the nuclear receptor intended target family, where the subfamily is non-steroidal.
Chain of human Peroxisome Proliferator-activated Receptor delta (PPARd), PPARD (gene 5467) (Q03181 whole entry, looked up): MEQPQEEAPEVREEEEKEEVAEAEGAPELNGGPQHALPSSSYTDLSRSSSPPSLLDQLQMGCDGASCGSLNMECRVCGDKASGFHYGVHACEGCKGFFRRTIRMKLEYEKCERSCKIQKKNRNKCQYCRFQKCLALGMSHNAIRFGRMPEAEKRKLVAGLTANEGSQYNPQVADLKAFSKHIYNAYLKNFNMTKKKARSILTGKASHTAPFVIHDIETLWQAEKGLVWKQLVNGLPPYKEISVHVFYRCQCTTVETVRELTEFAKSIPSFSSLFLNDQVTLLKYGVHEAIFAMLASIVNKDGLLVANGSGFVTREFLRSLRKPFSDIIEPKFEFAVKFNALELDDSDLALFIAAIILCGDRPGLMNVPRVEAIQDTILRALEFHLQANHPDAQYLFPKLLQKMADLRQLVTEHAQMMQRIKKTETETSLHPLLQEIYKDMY
Human liver HepG2 cells are transiently transfected with multiple reporter transcription units (MRTUs) in 6-well plates using FuGene 6 reagent (Roche; 3 ml FuGene/1 mg DNA). The MRTU constructs are regulated by a cis-regulating element (promoter). […] A major difference between the CIS and TRANS system is that in CIS activities of endogenous TFs are measured, whereas the TRANS assay evaluates changes in activities of exogenous, chimeric NR-Gal4 proteins. […] At the end of 24 hour incubation, total RNA was isolated using TriZol reagent (Invitrogen). The isolated RNA is then reverse-transcribed using oligo(dT) primer and Mo-MLV reverse transcriptase (Invitrogen) with DNAse I (Ambion) treatment for 30 min. The one-tenth of the produced cDNA was amplified by PCR using Taq DNA polymerase (Invitrogen) and two reporter sequence-specific primers. The PCR products were fluorescently labeled by primer extension with 6-arboxyfluorescein (6-FAM) 5'-labeled reporter sequence-specific primer (2 min at 95 C, 20 s at 68 C and 10 min at 72 C) and these products were digested with 5U of HpaI (New England Biolabs) for 2h at 37 C. The fragments were purified using Qiaquick PCR columns (Qiagen), analyzed on an ABI 3130xL genetic analyzer (Applied Biosystems) with peak positions identified by using a set of X-rhodamine (ROX)-labeled MapMarker1000 molecular weight standards (BioVentures). The raw capillary electrophoresis data was processed using Attagraph software (Attagene).
For the compound `O=C1CCC(C2CCCCC2)CC1`, the call was inactive. On the same count and under the same terms, for `O=C1c2ccccc2C(=O)N1CCc1noc(-c2ccc(CN3CCCCCC3)s2)n1` the value was “inactive”. On the same count and under the same terms, for `CN(C)c1ccc(C(=C2C=CC(=[N+](C)C)C=C2)c2ccc(N(C)C)cc2)cc1` the value was “inactive”; for `CC(C)(O)c1ccc(CNC(=O)c2cccnc2Oc2ccc3nonc3c2)cc1`, “inactive”. For the compound `Cc1cc(F)ccc1-c1cc(N2CC[C@@H](O)[C@H]2CO)ncc1N(C)C(=O)C(C)(C)c1cc(C(F)(F)F)cc(C(F)(F)F)c1`, the call was inactive. The same measure, in the same setting: with `CCCCCCCCN(C)CCCCCCCC` the entry was “inactive”; with `CCCCCCCCCCCC[N+](C)(C)C`, “inactive”.

As for `COCC(C)OCC(C)OCC(C)O` (stereo not given), the compound was called inactive. `CC1=CC(=O)/C(=C(/C)O)C(=O)O1`: the compound was called inactive.

As for `O=c1[nH]sc2ccccc12`, the outcome was inactive. In the case of `CN(C[C@@H](CC[N+]12CCC(C3CCCCC3)(CC1)CC2)c1ccc(Cl)c(Cl)c1)C(=O)c1cc(C(F)(F)F)cc(C(F)(F)F)c1`, the call was inactive. The same measure, in the same setting: for `Cc1oc2c(NC(=O)c3c(Cl)cccc3Cl)cccc2c1C(C)(C)O` the value was “inactive”; for `CCN(Cc1cccnc1)C(=O)c1cccc(Cl)c1[C@]1(C)C(=O)N(Cc2ccc(OC)cc2OC)c2ccc(Cl)cc21`, “inactive”. In the case of `COc1cc(C(=O)NC2CCN(C)CC2)ccc1Nc1ncc2c(n1)N(C1CCCC1)CC(F)(F)C(=O)N2C`, the AC50 (as a rule, the midpoint of the concentration-response curve, whichever way the signal moves) was 3.45 µM (active). `c1ccc(C[n+]2cccc3ccccc32)cc1`: the outcome was inactive. The same measure, in the same setting: for `CC(C)(C)c1cc(/C=C2\SC(N)=NC2=O)cc(C(C)(C)C)c1O` the value was “inactive”; for `O=c1c(-c2ccc(O)cc2)coc2cc(O)cc(O)c12`, “inactive”; for `NCc1cccc(C2CCN(C(=O)c3ccc(C#Cc4ccccc4F)o3)CC2)c1`, “inactive”. In the case of `CCCCCCCCCCCO`, the AC50 is 166 µM (active). Regarding `CC[C@@H]1C[C@H](N(Cc2cc(C(F)(F)F)cc(C(F)(F)F)c2)C(C)=O)c2cc(C(F)(F)F)ccc2N1C(=O)OC(C)C`, the call was inactive. On to `CCCCCc1ccc(N)cc1`, for which the result was inactive. On the same count and under the same terms, for `Clc1cc(Cl)c2c(c1)N=C1CCCCCN1C2` the value was “inactive”.

Regarding `OC12N=C(c3ccccc3)SC1Cc1cc(Cl)ccc12` (stereo not given), the call was inactive. The same measure, in the same setting: with `CCCCCCCCCCCCO` the entry was “inactive”; with `OCCO`, “inactive”.

In the case of `CCCOC(=O)c1cc(O)c(O)c(O)c1`, the result was inactive. Same read-out and setting: with `O=C=NCCCCCCN=C=O` the entry was “inactive”. On the same count and under the same terms, for `O=C(Nc1ccc(Cl)cc1)Nc1ccc(Cl)c(Cl)c1` the value was “inactive”; for `Cc1cc2c(cc1C(F)(F)F)N(C(=O)Nc1ccc(Oc3cccnc3C)nc1)CC2`, “inactive”. The same measure, in the same setting: for `O=C(O)c1ccccc1-n1cc(C(=O)O)c(=O)c2cc(Nc3c(F)cc(F)cc3Cl)c(Cl)cc21` the value was “inactive”; for `CC(C)(C)c1csc(-c2cc3cc(OCc4ccccc4CC(=O)O)ccc3o2)n1`, “inactive”; for `CC[C@H](NC(=O)c1cc(F)ccc1NS(=O)(=O)c1cccc2cccnc12)c1ccccc1`, “inactive”. Consider `CO[C@H]1/C=C/O[C@@]2(C)Oc3c(C)c(O)c4c(O)c(c(/C=N/N5CCN(C)CC5)c(O)c4c3C2=O)NC(=O)/C(C)=C\C=C\[C@H](C)[C@H](O)[C@@H](C)[C@@H](O)[C@@H](C)[C@H](OC(C)=O)[C@@H]1C`, for which the outcome was inactive. Same read-out and setting: for `c1ccc2n[nH]nc2c1` the value was “inactive”.

With `O=CCCCC=O`, the result was inactive. Take `Cc1cn([C@H]2C[C@H](N=[N+]=[N-])[C@@H](CO)O2)c(=O)[nH]c1=O`: the call was inactive. In the case of `NC(=O)c1nc(-c2cccc(-c3cc(F)ccc3OCC(F)(F)C(F)(F)F)c2)n[nH]1`, the compound was classed as inactive. Still for that read-out and setting: for `Cc1cccc2ccccc12` the value was “inactive”; for `Cc1ccc(C(C)C)cc1`, “inactive”. As for `CCCCOC(=O)c1ccc(O)cc1`, the result was inactive.
